# Experiments:
# Format in all cases: functional
# Plasmodium falciparum [1] = assay: GSK_TCMDC: Inhibition of Plasmodium falciparum 3D7 in whole red blood cells, using parasite LDH activity as an index of growth. Test compounds present at 2uM
# Plasmodium falciparum [2] = assay: GSK_TCMDC: Inhibition of Plasmodium falciparum Dd2 in whole red blood cells, using parasite LDH activity as an index of growth. Test compounds present at 2uM
# HepG2 = assay: GSK_TCMDC: Percent inhibition of human HepG2 cell line. Test compounds present at 10uM.
smiles,measurement,setting,value
CCCCCCCNc1cc(C)nc2ccc(OC)cc12.Cl,Inhibition,Plasmodium falciparum [1],100%
same,Inhibition,Plasmodium falciparum [2],100%
same,Inhibition,HepG2,30%
O=C(NCc1ccc2c(c1)OCO2)c1nn(CCN2CCC(N3CCCC3)CC2)cc1-c1ccc(Cl)c(Cl)c1,Inhibition,Plasmodium falciparum [1],94%
same,Inhibition,Plasmodium falciparum [2],17%
same,Inhibition,HepG2,21%
Cc1cc(N2CCN(CC3CCN(C)CC3)CC2)nc(Nc2ccc(Br)cc2)n1,Inhibition,Plasmodium falciparum [1],100%
same,Inhibition,Plasmodium falciparum [2],100%
same,Inhibition,HepG2,31%
Cc1cc(N2CCC(C)CC2)nc2cc(O)ccc12,Inhibition,Plasmodium falciparum [1],89%
same,Inhibition,Plasmodium falciparum [2],41%
same,Inhibition,HepG2,31%
C=C(F)c1sc(CNCCCNc2nc3ccccc3[nH]2)c(C)c1Br,Inhibition,Plasmodium falciparum [1],100%
same,Inhibition,Plasmodium falciparum [2],23%
same,Inhibition,HepG2,15%
O=C(O)C(F)(F)F.O=[N+]([O-])c1cccc(CNCC2CCN(CC3CCCCC3)CC2)c1,Inhibition,Plasmodium falciparum [1],90%
same,Inhibition,Plasmodium falciparum [2],14%
same,Inhibition,HepG2,11%
COC(=O)C(NC(=O)c1ccc(-c2ccc(-c3nc4ccccc4[nH]3)s2)cc1)c1ccc(O)cc1 (stereo not drawn),Inhibition,Plasmodium falciparum [1],83%
same,Inhibition,Plasmodium falciparum [2],49%
same,Inhibition,HepG2,99%
CCCCCN1CCCCC(NS(=O)(=O)c2ccc(C(=O)Nc3cccc(C(F)(F)F)c3)cc2)C1.O=C(O)C(F)(F)F (stereo not drawn),Inhibition,Plasmodium falciparum [1],93%
same,Inhibition,Plasmodium falciparum [2],2%
same,Inhibition,HepG2,14%
COc1ccc(C2CCN(CCCCNC(=O)c3ccc(NC(=O)c4ccc(Cl)cc4)cc3)CC2)cc1Cl,Inhibition,Plasmodium falciparum [1],97%
same,Inhibition,Plasmodium falciparum [2],75%
same,Inhibition,HepG2,28%
CC(C)c1nc2c(N)nc(N)nc2nc1N,Inhibition,Plasmodium falciparum [1],84%
same,Inhibition,Plasmodium falciparum [2],0%
same,Inhibition,HepG2,64%
O=C(Nc1cc(C(F)(F)F)cc(C(F)(F)F)c1)c1cccc([N+](=O)[O-])c1,Inhibition,Plasmodium falciparum [1],93%
same,Inhibition,Plasmodium falciparum [2],15%
same,Inhibition,HepG2,23%
